34 compounds from PubChem BioAssay (NCATS) can be followed below.

The structures appear in SMILES notation. Results filed as inconclusive are left out. Calls of active or inactive are those of the source. The call rests on the fitted dose curve; in most records, active means well fitted curve in the direction sought with a large enough effect; inconclusive means small, poorly fitted or top-dose-only effect, or another doubt; inactive means no such curve, though single readings can be large; an effect the other way counts as inactive or inconclusive.

In experiment [1] the target is N-terminal Xaa-Pro-Lys N-methyltransferase 1 (Homo sapiens) (UniProt Q9BV86). Description: qHTS Assay for Inhibitors of N-terminal methyltransferase 1 (NTMT1): LOPAC validation of the NTMT1 SAHH-coupled ThioGlo3 Assay (AID 1347143). Further: nearly all actives have a fitted effect of over 70% in size. Further: potency means the concentration at half of the fitted maximal effect. The method, boiled down: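 Fluorescence read-out (excitation 340nm, emission 450nm) of SAH-derived thiol, measured via SAHH coupling and ThioGlo3, taken immediately and after a 30 min room-temperature reaction, then normalized to the background read. Enzyme: NTMT1 at 125nM; cofactor SAM 100uM in the added reagent.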
Sequence of N-terminal Xaa-Pro-Lys N-methyltransferase 1 (Homo sapiens) (Q9BV86 whole entry, looked up): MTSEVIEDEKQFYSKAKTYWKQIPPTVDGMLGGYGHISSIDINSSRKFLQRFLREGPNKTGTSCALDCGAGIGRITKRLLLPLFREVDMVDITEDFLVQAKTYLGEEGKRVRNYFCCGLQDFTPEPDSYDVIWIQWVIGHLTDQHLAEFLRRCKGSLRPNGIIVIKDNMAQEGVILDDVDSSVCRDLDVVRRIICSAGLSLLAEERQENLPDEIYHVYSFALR

A short description of experiment [2]: qHTS of pediatric cancer cell lines to identify multiple opportunities for drug repurposing: Confirmatory screen for control Hh wild type fibroblast cells (AID 1347121). Further: nearly all actives have a fitted effect of over 70% in size. The method, boiled down: (§1)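 Cells (500-1,000/well) in growth media were settled 5 h at 37 degrees C, then given compounds for 48 h. Viability was read as CellTiter-Glo luminescence. Primary runs used MIPE at 11 points (0.78 nM-46 µM) and NPC at 8 points (0.59 nM-46 µM); follow-ups used 11 points.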
(In general: In qHTS, concentration-response curves come from the screen itself.)

Experiment [3] can be described thus: qHTS of pediatric cancer cell lines to identify multiple opportunities for drug repurposing: Confirmatory screen for RD cells (AID 1347124).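 Further: potency means the concentration at half of the fitted maximal effect; cells exposed to compound for 48 h before viability readout; nearly all actives have a fitted effect of over 65% in size.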 Summed up:
as §1

The nature of experiment [4]: qHTS of pediatric cancer cell lines to identify multiple opportunities for drug repurposing: Confirmatory screen for Rh18 cells (AID 1347125). Further: nearly all actives have a fitted effect of over 55% in size. Summed up:
as §1

Experiment [5] in a line: qHTS of pediatric cancer cell lines to identify multiple opportunities for drug repurposing: Confirmatory screen for Rh30 cells (AID 1347126). Further: nearly all actives have a fitted effect of over 55% in size. Summed up:
as §1

Experiment [6] is described as follows: qHTS of pediatric cancer cell lines to identify multiple opportunities for drug repurposing: Confirmatory screen for Saos-2 cells (AID 1347127). Further: potency means the concentration at half of the fitted maximal effect; nearly all actives have a fitted effect of over 60% in size. The conditions noted are these: Saos-2 osteosarcoma cell viability. Summed up:
as §1

Experiment [7] is described as follows: qHTS of pediatric cancer cell lines to identify multiple opportunities for drug repurposing: Confirmatory screen for OHS-50 cells (AID 1347128).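 Further: potency means the concentration at half of the fitted maximal effect; compound exposure lasted 48 h at 37 degrees C; nearly all actives have a fitted effect of over 55% in size.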 Summed up:
as §1

For experiment [8], the system named is Zika virus NS2B-NS3 protease. Nature of the experiment: Primary screen GU AMC qHTS for Zika virus inhibitors (AID 1347154). Further: nearly all actives have a fitted effect of over 70% in size. Summed up:
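Unlinked Zika NS2B hydrophilic domain/NS3 protease domain noncovalent complex (25 nM final) in 10 mM Tris-HCl pH 8.0, 0.01% Tween 20, with AMC peptide substrate. Fluorescence (ex 340, em 450 nm) change over 15 min, room temperature; percent inhibition fitted to 4-parameter Hill equation.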

Experiment [9] concerns the target Furin (Homo sapiens) (UniProt P09958). Description: Furin counterscreen qHTS for Zika virus inhibitors (AID 1347149). Further: nearly all actives have a fitted effect of over 70% in size. Further: potency means the concentration at half of the fitted maximal effect. The method, boiled down:
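Fluorogenic cleavage of BOC-RVRR-AMC (2 microM final, Km ~15 µM) was monitored (ex 340, em 450 nm) at 37C after 15 min RT preincubation of 5 nM furin with compounds in HEPES pH 7.0 buffer with CaCl2 and Triton X-100. Percent inhibition was fitted to a 4-parameter Hill curve.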
For orientation: The purpose of a counterscreen is to sort out artefacts and off-target activity.

The subject of experiment [10] is Zika virus NS2B-NS3 protease (unlinked). Description: Optimization of GU AMC qHTS for Zika virus inhibitors: Unlinked NS2B-NS3 protease assay (AID 1347151). Further: nearly all actives have a fitted effect of over 80% in size. Further: potency means the concentration at half of the fitted maximal effect. Summed up: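 Fluorescence gain (340/450 nm) over 15 min at room temperature, ~20% conversion, gave percent inhibition fitted to a 4-parameter Hill equation; enzyme was unlinked NS2B-NS3 (25 nM final), pH 8.0 Tris buffer.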

Experiment [11] concerns Zika virus NS2B-NS3 protease (unlinked complex). Nature of the experiment: Confirmatory screen GU AMC qHTS for Zika virus inhibitors (AID 1347153). Further: nearly all actives have a fitted effect of over 70% in size. Summed up:
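Noncovalent NS2B hydrophilic domain/NS3 protease complex (25 nM) in 10 mM Tris-HCl pH 8.0, 0.01% Tween 20 was preincubated 15 min at room temperature with compounds. Then 10 µM AMC substrate (Km 18.3 µM) was added; fluorescence was read over 15 min and fitted to a 4-parameter Hill equation.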

A short description of experiment [12]: Confirmatory screen NINDS Rhodamine qHTS for Zika virus inhibitors (AID 1347161). Further: nearly all actives have a fitted effect of over 60% in size. Further: potency means the concentration at half of the fitted maximal effect. The method, boiled down:
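Aprotinin served as in-plate control. Conditions: 25 nM linked NS2B-NS3, pH 8.0 Tris buffer, titrated compounds, 15 min preincubation and 15 min reaction with 1.5 microM Rhod110 substrate at room temperature.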

For experiment [13], the system named is Zika virus NS2B-NS3 protease (linked construct). Description: Confirmatory screen NINDS AMC qHTS for Zika virus inhibitors (AID 1347152). The method, boiled down: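 IC50s from 4-parameter Hill fits of percent inhibition, based on AMC fluorescence gain (340/450 nm) over 15 min with 10 microM Bz-Nle-KRR-AMC. Enzyme: 1 nM linked NS2B-NS3 in Tris-HCl pH 8.0; 15-min compound preincubation.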

Sequence of Furin (Homo sapiens) (P09958 whole entry, looked up): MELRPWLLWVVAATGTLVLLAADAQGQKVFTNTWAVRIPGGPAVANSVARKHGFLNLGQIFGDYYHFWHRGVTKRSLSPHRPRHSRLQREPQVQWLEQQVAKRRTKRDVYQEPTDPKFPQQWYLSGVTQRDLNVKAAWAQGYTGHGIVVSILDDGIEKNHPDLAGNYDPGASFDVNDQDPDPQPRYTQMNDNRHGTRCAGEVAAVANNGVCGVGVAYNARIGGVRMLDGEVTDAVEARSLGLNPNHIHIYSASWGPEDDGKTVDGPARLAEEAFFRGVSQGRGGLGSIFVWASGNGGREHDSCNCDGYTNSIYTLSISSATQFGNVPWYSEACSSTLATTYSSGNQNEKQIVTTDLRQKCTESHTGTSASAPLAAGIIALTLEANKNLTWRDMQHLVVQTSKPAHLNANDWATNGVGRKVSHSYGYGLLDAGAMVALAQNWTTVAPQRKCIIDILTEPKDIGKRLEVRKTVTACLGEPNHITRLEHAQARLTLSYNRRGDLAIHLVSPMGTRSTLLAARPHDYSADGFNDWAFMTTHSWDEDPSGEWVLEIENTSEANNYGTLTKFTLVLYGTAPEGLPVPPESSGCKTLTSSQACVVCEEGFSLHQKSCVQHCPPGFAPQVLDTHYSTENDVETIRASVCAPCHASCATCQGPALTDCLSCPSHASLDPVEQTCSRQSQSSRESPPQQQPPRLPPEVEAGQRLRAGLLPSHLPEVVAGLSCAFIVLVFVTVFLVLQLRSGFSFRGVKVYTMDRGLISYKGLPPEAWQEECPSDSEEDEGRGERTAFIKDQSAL

With `N=c1ccn2c(n1)O[C@H]1C(O)[C@@H](CO)O[C@H]12` (stereo partly specified), in experiment [1], the Potency result was “inactive”.
On the same count and under the same terms, for `C=C[C@H]1CN2CC[C@@H]1C[C@H]2[C@H](O)c1ccnc2ccc(OC)cc12` the value was 56.2 µM (active); for `NC(=O)C1=CN(C2OC(COP(=O)(O)OP(=O)(O)OC[C@H]3O[C@@H](n4cnc5c(N)ncnc54)[C@H](OP(=O)(O)O)C3O)C(O)C2O)C=CC1` (stereo partly specified), “inactive”.
For the compound `COC(=O)Nc1nc2ccc(C(=O)C3CC3)cc2[nH]1`, the Potency entry in experiment [2], in [4], in [5] and in [8] was “inactive” in each case. The results for the Potency in [3], in experiment [6] and in experiment [7] were 2.33 µM (active), 1.31 µM (active) and 1.31 µM (active), respectively.
Consider `NC(=O)C(=O)O`, for which the Potency entry in experiment [1], in experiment [9] and in experiment [10] was “inactive” each time.
For `CC[C@H]1OC(=O)[C@H](C)C(O[C@H]2C[C@@](C)(OC)[C@@H](O)[C@H](C)O2)[C@H](C)[C@@H](OC2O[C@H](C)C[C@H](N(C)C)[C@H]2O)[C@](C)(O)C[C@@H](C)CN(C)[C@H](C)[C@@H](O)[C@]1(C)O` (stereo partly specified), in experiment [1], the Potency entry is “inactive”.
In the case of `O=C(c1cc(O)c(O)c([N+](=O)[O-])c1)c1ccccc1F`, the Potency in experiment [1] is 56.2 µM (active); in [12] it was 17.5 µM (active). Further, the Potency entry in [9] is “inactive”. Moreover, in [11], the compound was classed as inactive.
For `CCC(CO)Nc1nc(NCc2ccccc2)c2ncn(C(C)C)c2n1` (stereo unspecified), the Potency entry in experiment [1] and in experiment [10] was “inactive” in each case.
As for `CCCCCCCCCCCCCCCCCCN(CCCCCCCCCCCCCCCCCC)CCCN(CCO)CCO`, the Potency result in experiment [1] and in experiment [10] was “inactive” each time.
On to `CNC(=O)[C@H]1O[C@@H](n2cnc3c(NCc4ccc(N)cc4)ncnc32)[C@H](O)C1O` (stereo partly specified), for which the Potency result in experiment [1] is “inactive”.
`OCC1O[C@H](O)C(Cl)C(O)C1O` (stereo partly specified): the Potency entry in experiment [1] and in experiment [10] was “inactive” in each case.
Take `CO/N=C(\C(=O)N[C@@H]1C(=O)N2C(C(=O)O)=C(COC(C)=O)CS[C@H]12)c1csc(N)n1` (stereo in doubt): in [1], the Potency entry was “inactive”.
Take `O=C1NCc2c1c1c3ccccc3[nH]c1c1[nH]c3ccccc3c21`: the Potency in experiment [1] is 79.4 µM (active); in experiment [10], 23.8 µM (active).
Take `O=C(O)CC1CCCc2ccccc2C1O` (stereo unspecified): the Potency result in experiment [1] and in [10] was “inactive” in each case.
`O=C(NOCC1CC1)c1cc(Br)c(F)c(F)c1Nc1ccc(I)cc1Cl`: the Potency result in experiment [1], in experiment [9] and in experiment [13] was “inactive” throughout. Besides, in experiment [11], the compound was called inactive. Further, the Potency in experiment [12] was 3.92 µM (active).
Turning to `COc1ccc(/C=C/c2nc(NCCCN(C)C)c3ccccc3n2)cc1`, the values for the Potency in experiment [1] and in experiment [9] were 50.1 µM (active) and 24.1 µM (active), respectively. Besides, the Potency entry in [13] and in experiment [12] was “inactive” throughout. Further, the result in [11] was inactive.
Consider `C#C[C@]1(O)CC[C@H]2[C@@H]3CCC4=Cc5oncc5CC4(C)[C@H]3CCC21C` (stereo partly specified), for which the Potency entry in experiment [1] and in experiment [10] was “inactive” each time.
On to `O=C(/C=C/c1ccc(O)c(O)c1)OCCc1ccccc1`, for which the Potency was 35.5 µM (active) in [1] and 6.7 µM (active) in [10].
The corresponding values for `Oc1ccc(C2CNCc3sccc32)cc1O` (stereo unspecified) are 35.5 µM (active) and “inactive”.
For the compound `Cc1cn([C@H]2CC(N=[N+]=[N-])[C@@H](CO)O2)c(=O)[nH]c1=O` (stereo partly specified), the Potency entry in [1] and in experiment [10] was “inactive” throughout.
In the case of `Nc1nc(OCC2CCCCC2)c2[nH]cnc2n1`, in experiment [1], the Potency result is “inactive”.
Turning to `COc1cc(C(O)CO)ccc1OS(=O)(=O)O` (stereo unspecified), the Potency result in experiment [1] and in experiment [10] was “inactive” in each case.
On to `Nc1nc2c(ncn2[C@@H]2O[C@H](CO)[C@@H](O)[C@@H]2O)c(=O)[nH]1`, for which the Potency entry in [1] and in experiment [10] was “inactive” throughout.
For `COc1ccc2c(c1)CCC1C2CC[C@@]2(C)C1CC[C@@H]2NCCCCCCN1C(=O)CCC1=O` (stereo partly specified), the Potency result in experiment [1] and in experiment [10] was “inactive” each time.
For the compound `N#C/C(=C\c1ccc(O)c(O)c1)C(=O)c1ccc(O)c(O)c1`, the Potency was 31.6 µM (active) in experiment [1] and 1.19 µM (active) in experiment [10].
Turning to `Brc1cc2c(cc1[C@H]1Nc3ccccc3[C@H]3C=CC[C@H]31)OCO2`, the Potency result in [1] and in experiment [10] was “inactive” in each case.
With `Oc1cc2c(cc1O)CN(C(=S)NCCc1ccc(Cl)cc1)CCC2`, the Potency in experiment [1] was 20 µM (active); in [10] it was 23.8 µM (active). The Potency entry in experiment [9], in experiment [13] and in experiment [8] was “inactive” throughout. Further, the compound was classed as inactive in experiment [11].
Consider `OC[C@H]1O[C@@H](n2cnc3c(NC4CCCC4)ncnc32)[C@H](O)C1O` (stereo partly specified), for which the Potency entry in experiment [1] is “inactive”.
As to `CC[C@H]1OC(=O)[C@H](C)[C@@H](O[C@H]2C[C@@](C)(OC)[C@@H](O)[C@H](C)O2)[C@H](C)[C@@H](O[C@@H]2O[C@H](C)C[C@H](NC)[C@H]2O)[C@](C)(O)C[C@@H](C)CN(C)[C@H](C)[C@@H](O)[C@]1(C)O`, the Potency result in experiment [1] and in experiment [10] was “inactive” in each case.
As to `Cn1c(=O)c(-c2c(Cl)cccc2Cl)cc2cnc(Nc3ccc(N4CCOCC4)cc3)nc21`, the Potency in experiment [1] was 56.2 µM (active).
With `COCCOc1cc2ncnc(Cl)c2cc1OCCOC`, in experiment [1], the Potency result is “inactive”.
For the compound `O=C(CCc1ccncc1)NNC(=O)N1Cc2ccccc2Oc2ccc(Cl)cc21`, the Potency entry in [1] and in [10] was “inactive” throughout.
On to `Oc1cc(O)cc(/C=C/c2ccc(O)c(O)c2)c1`, for which the Potency in experiment [1] was 35.5 µM (active); in [10], 23.8 µM (active).
As to `NO`, the Potency entry in experiment [1] and in experiment [10] was “inactive” in each case.
